Bioassay records as filed in PubChem.
Shown are actives, neighbours in structure and some others; about 19% of the full set was active somewhere.
IL1B secr inh: inhibitors of inflammasome signaling (IL-1 beta secretion); THP-1 LPS/ATP IL-1B secretion, AlphaLISA, 16 h; active compounds read low; AID 743279; 360,000 compounds, 4.7% hits; activity change, % at 57.5 µM; in the data active = activity change below about -50%; inconclusive = mostly about -30% to -49%; note: % is set by controls: 0 for no effect and ±100 for the full control effect
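THP-1 cells pretreated 1 hr with compounds (up to 57.5 uM final), then stimulated with LPS (250 ng/mL final) plus ATP (1.25 mM final); secreted IL-1B measured by AlphaLISA after 16 hr, decreased signal indicating inhibition.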
DT40 TDP1 no CPT: qHTS for Inhibitors of human tyrosyl-DNA phosphodiesterase 1 (TDP1): qHTS in cells in absence of CPT; DT40 Tdp1-/- hTDP1 cells, no CPT, ATP luminescence, 48 h; Potency, µM (series often up to 46.2 µM), for inactives: top-dose activity change, negative = growth inhibition, actives largely listed as inhibitors; 420,000 compounds, 15% hits; AID 686978, 2013; note: potency is the fitted concentration of half-maximal effect; % is set by controls: 0 for no effect and ±100 for the full control effect; nearly all actives have a fitted effect of over 55% in size
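Chicken DT40 Tdp1-/- cells complemented with human TDP1, screened without camptothecin (DMSO vehicle only), 400 cells/well. Compounds pin-transferred, cells incubated at 37 °C for at least 48 hr. Growth read as ATP-dependent luminescence (CellTiter-Glo, 30 min at RT).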
TGFb inhibitor: blocks TGF-b signaling; HepG2 CAGA-GFP TGF-b/SMAD3 reporter, GFP fluorescence, 18 h; TGF-beta stimulated, 500 pg/mL final; Potency, µM (doses to about 46.1 µM), for inactives: top-dose activity, negative = inhibition, actives largely listed as inhibitors; 410,000 compounds, 1.2% hits; AID 588855; note: potency is the fitted concentration of half-maximal effect; % is set by controls: 0 for no effect and ±100 for the full control effect; nearly all actives have a fitted effect of over 65% in size
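Smad-responsive CAGA-GFP expression was quantified in HEPG2 cells exposed to compounds and 500 pg/mL final TGF-beta for 18 h at 37 degrees C; unstimulated wells defined full inhibition.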
TDP1 block: TDP1 (human) enzyme inhibition. Q9NUW8. recombinant TDP1, AlphaScreen DNA substrate cleavage. Potency, µM (series often up to 130 µM), inactives show top-dose activity change, negative = inhibition, actives largely listed as inhibitors. 350,000 compounds, 0.28% hits; note: potency is the fitted concentration of half-maximal effect; % is set by controls: 0 for no effect and ±100 for the full control effect; nearly all actives have a fitted effect of over 40% in size
Target sequence (Q9NUW8 whole entry, looked up): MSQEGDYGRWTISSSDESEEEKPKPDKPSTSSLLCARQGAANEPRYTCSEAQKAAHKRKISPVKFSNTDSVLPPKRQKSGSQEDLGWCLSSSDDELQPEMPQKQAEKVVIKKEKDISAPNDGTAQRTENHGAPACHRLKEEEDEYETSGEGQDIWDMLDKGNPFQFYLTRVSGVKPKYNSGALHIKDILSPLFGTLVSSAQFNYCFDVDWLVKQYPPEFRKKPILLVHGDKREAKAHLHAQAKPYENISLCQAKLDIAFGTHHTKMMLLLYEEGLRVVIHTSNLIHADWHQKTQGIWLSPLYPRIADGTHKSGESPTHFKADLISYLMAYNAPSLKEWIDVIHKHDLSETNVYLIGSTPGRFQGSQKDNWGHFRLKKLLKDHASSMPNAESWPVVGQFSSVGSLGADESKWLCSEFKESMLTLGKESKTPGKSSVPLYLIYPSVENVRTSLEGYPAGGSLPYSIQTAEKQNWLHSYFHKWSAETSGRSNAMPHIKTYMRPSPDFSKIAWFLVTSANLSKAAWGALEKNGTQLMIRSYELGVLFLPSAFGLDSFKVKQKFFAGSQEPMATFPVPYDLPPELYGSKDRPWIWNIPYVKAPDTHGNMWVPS
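Tdp1 1 nM final; 15 min RT w/ cpd; substrate 15 nM, 5 min; beads 10 ug/ml, 10 min; AlphaScreen read. Neg ctrl: no enzyme.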
TDP1 cell CPT: growth inhibition of DT40 Tdp1-/-;hTDP1 cells with camptothecin (screen for TDP1 inhibitors); 420,000 compounds, 12% hits; Potency, µM (titrated, usually from 46.2 µM), for the others: at the top dose activity change, negative = growth inhibition, usual class: inhibitors; chicken DT40 Tdp1-/-;hTDP1 cells + 20 nM CPT, ATP luminescence, 48 h; AID 686979; note: potency is the fitted concentration of half-maximal effect; % is set by controls: 0 for no effect and ±100 for the full control effect; nearly all actives have a fitted effect of over 55% in size
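Cell growth measured by CellTiter-Glo luminescence after a minimum 48 h, 37 C compound exposure with 20 nM CPT in Tdp1-knockout DT40 cells stably expressing hTDP1, seeded 400/well; qHTS titration format.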
HepG2 viability: HepG2 cytotoxicity, counter-screen for TGF-b inhibitors; 410,000 compounds, 0.76% hits; Potency, µM (top dose mostly 46.1 µM), for inactives: at the highest dose activity change, negative = cytotoxicity, actives largely listed as cytotoxic; HepG2 CAGA-GFP viability, ATP luminescence, 18 h; note: potency is the fitted concentration of half-maximal effect
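HepG2 CAGA-GFP cells (1000/well, DMEM with 1% FBS) received compound, then TGF-beta at 500 pg/mL final, and were incubated 18 hours at 37 degrees C. Viability was read by CellTiter-Glo luminescence. Media-only wells were set as complete cell-killing and DMSO as no toxicity.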
* = called active by the depositor; i = inactive; ? = inconclusive; . = not tested or not shown; ! = not active in a repeat; [ ] = dose if it differs, or a comment. Unless noted, calls come from the whole dose curve; as a rule, active = well fitted curve in the direction sought with a large enough effect; inconclusive = small, poorly fitted or top-dose-only effect, or another doubt; inactive = no such curve, though single readings can be large; an effect the other way counts as inactive or inconclusive.

SMILES | IL1B secr inh | DT40 TDP1 no CPT | TGFb inhibitor | TDP1 block | TDP1 cell CPT | HepG2 viability
O=C(CSc1nc2c(sc3ccccc32)c(=O)n1CCCN1CCCC1)NCc1ccccc1 | -100* | ? | -4% | 5% | -62% | -6%
Cc1ccc(O)c(-c2cc(C(F)(F)C(F)F)nc(-c3ccccc3)n2)c1 | 11 | ? | 32% | 0% | -11% | -2%
O=C(Oc1c(CN2CCOCC2)cc(Cl)c2cccnc12)c1ccccc1F | 32 | 4.6µM* | ? | 8% | 3.7µM* | -53%
NC(=O)c1ccccc1NC(=S)NC(=O)CCc1ccccc1 | 11 | 2.6µM* | 0% | -5% | 3.7µM* | 0%
Cc1ccccc1NC(=O)C1Cc2ccccc2CN1C(=O)OCc1ccccc1 (centres undefined) | -5 | 21µM* | 0% | 3% | ? | 9%
CCc1cccc(N=c2c([N+](=O)[O-])nn(-c3ccc4c(c3)OCCO4)n2O)c1 | 0 | 3.3µM* | ? | 10% | 1.8µM* | -7%
COc1cccc(-c2nnc3n(Cc4ccc(F)cc4)c(=O)c4ccccc4n23)c1 | . | ? | -16% | 9% | ? | 11%
Cc1nc(N2CCCCC2)c2c(C)c(C(=O)Nc3ccccc3C(F)(F)F)sc2n1 | -16 | 2.9µM* | -18% | -8% | 2.1µM* | 0%
Cc1ccc(C(C)NC(=O)c2cc3cc(Br)ccc3oc2=N)cc1 (centres undefined) | i | 21µM* | 1% | 2% | 23µM* | 0%
O=C(Cn1c(-c2cccs2)cc2ccccc21)N1CCN(c2ccccc2F)CC1 | . | ? | -23% | 4% | ? | -20%
CCCCCCN(C(=O)CCCCCN1C(=O)NC(c2ccccc2-c2ccccc2)C(C(=O)OCc2ccccc2)=C1C)C(C(=O)NCCCC)c1ccc(OCC(=O)OC)c(C(=O)OC)c1 (centres undefined) | . | . | . | 11% | . | .
Cc1cc(NC(=O)c2ccccc2NS(=O)(=O)c2c(C)c(C)cc(C)c2C)no1 | 24 | ? | ? | 0% | ? | -21%
C[C@@H]1C=C[C@](Cc2ccccc2)(C(=O)NCC2CC2)N1C(=O)c1ccccc1 | 8 | 9.2µM* | ? | 4% | 18µM* | -7%
Cc1cc(CSc2ccccc2)ccc1NC(=O)c1ccc(C)c([N+](=O)[O-])c1 | 53 | 18µM* | -12% | 3% | -14% | -32%
Cc1ccc(S(=O)(=O)Nc2ccc(-c3nc4ccc(C)cc4s3)cc2)cc1 | 0 | ? | ? | 5% | ? | 10µM*
CC(NC(=O)c1ccc(Nc2nc3ccccc3n3nnnc23)cc1)c1ccccc1 (centres undefined) | . | 7.3µM* | 81% | 0% | 13µM* | 9%
COc1cc(-c2noc(-c3cc(C)[nH]n3)n2)cc(OC)c1OC | . | ? | 3% | 0% | -20% | -22%
CC1=C(CC(=O)O)c2cc(F)ccc2/C1=C\c1ccc(S(C)=O)cc1 (centres undefined) | 13 | ? | 0% | 9%[56.1 µM] | 12µM*! | -4%
COc1ccc(-n2c(=O)c3ccccc3n(Cc3ccccc3C)c2=O)c(OC)c1 | . | ? | -33% | 6% | 21µM* | -3%
COc1ccc(NC(=O)Cn2cc(S(=O)(=O)N3CCN(c4ccccc4F)CC3)c3ccccc3c2=O)cc1Cl | . | -1% | 5% | 2% | 4% | 6%
CCCc1[nH][nH]c(=O)c1C(c1ccc(Cl)cc1)C(C#N)C#N (centres undefined) | -83* | -23% | -23% | 3% | -12% | -21%
COc1cc(OC)cc(OC(=O)C2CCN(C3=NS(=O)(=O)c4ccccc43)CC2)c1 | -2 | -3% | 26% | 2% | 8% | 4%
O=C(CN1CCN(c2cccc(Cl)c2)CC1)NC1CCCc2ccccc21 (centres undefined) | -73* | ? | -2% | . | ? | -1%
O=C(NCCCc1nc2ccccc2n1CCOc1ccccc1)C1CCCCC1 | . | -26% | 0% | 0% | -28% | 0%
OCC1OC(C#Cc2ccccc2)C=CC1OCc1ccccc1 (centres undefined) | . | . | . | 10%[21 µM] | . | .
SMILES | IL1B secr inh | DT40 TDP1 no CPT | TGFb inhibitor | TDP1 block | TDP1 cell CPT | HepG2 viability
CC(=O)OCC1OC(n2cnc3c(=O)[nH]cnc32)C(OC(C)=O)C1OC(C)=O (centres undefined) | . | 8% | . | 11%[56.1 µM] | 1% | .
CN(C)CCC(=O)N1c2ccccc2Sc2ccc(Cl)cc21 | -59* | -28% | -15% | 3% | -7% | -13%
C[C@H]1Cc2c(-c3ccccc3)nc3c(c2CO1)CN(S(=O)(=O)c1ccc2c(c1)OCCN2C)CC3 | . | . | . | 13%[12.3 µM] | . | .
Cn1cccc1-c1cc(C(=O)N/N=C/c2cccc(O)c2)[nH]n1 | -70* | ? | -6% | 4% | ? | -23%
COC1=C(OC)C(=O)C(Sc2ccc3ccccc3c2)=CC1=O | -104* | 1.3µM* | ? | . | 1.3µM* | -61%
CCN(CC)C(=S)SCC(=O)Nc1ccc(F)cc1 | -26 | ? | 12% | -4% | 21µM* | 3%
COc1ccc(Cn2c(=O)[nH]c3cc(C(=O)N4CCN(c5ccccc5OC)CC4)ccc3c2=O)cc1 | -7 | 23µM* | -28% | 6% | ? | 5%
COc1ccc(S(=O)(=O)N2CCCCC2)cc1NCC(=O)Nc1ccc(C)cc1 | -3 | 9.2µM* | ? | . | 16µM* | 6%
COc1cccc(NC(=O)CSc2nc3n[nH]c(C)c3c(=N)n2-c2cccc(OC)c2)c1 | -51* | 21µM* | ? | 6% | 23µM* | 16%
COc1cccc(-c2nc3c(c(C)nn3-c3ccccc3)c3cc(OC)c(OC)cc23)c1 | . | -16% | ? | -9%[12.3 µM] | -8% | -12%
Cc1ccc(NCC(=O)N/N=C\C(Br)=C\c2ccccc2)cc1 | -98* | 5.8µM* | ? | 3% | 3.3µM* | -67%
Cc1ccc(CNC(=O)CCc2c(C)nn(-c3ccc(N4CCCCC4)nn3)c2C)cc1 | . | ? | -60% | 6% | ? | -6%
COc1ccc(S(=O)(=O)Nc2cccc3c2O[C@H](CN(C)Cc2ccccc2)[C@@H](C)CN([C@H](C)CO)C3=O)cc1 | -5 | ? | -3% | 3% | ? | 2%
COc1ccc2nc(NC(=O)c3ccc(S(=O)(=O)N4CCC(C)CC4)cc3)sc2c1 | . | ? | -3% | -3% | 3% | -6%
O=C(CCNS(=O)(=O)c1cccc2nsnc12)N1CCN(c2ccccn2)CC1 | . | . | . | 7% | . | .
O=C(c1ccccc1O)N(Cc1ccco1)Cc1ccco1 | . | . | . | -3% | . | .
